Screening data: PubChem BioAssay, several laboratories
697 NFkB inh = inhibitors of the PMA/ionomycin-induced NF-kB reporter in 697 B cells | 697 B-cell NF-kB luciferase reporter, 16 h | inhibition, % at 4 µM | 330,000 tested, 0.33% active; in the data active = inhibition above about 35%
Mdm2-MdmX inh = disrupts the human Mdm2-MdmX interaction; O15151+Q00987; SaOS-2 split-luciferase Mdm2/MdmX complementation, luminescence; inhibition, % at 8 µM; 330,000 tested, 3% active; AID 485346;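 active = inhibition of at least 50% at 8 µM in the primary screen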
NTR1 ag = NTR1 (human) agonism; P30989; NTR1-U2OS beta-arrestin-GFP spot imaging, agonist mode; activation, % at 20 µM; 330,000 tested, 0.17% active; AID 493036;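 active = activation at or above 40% of the spot to cytoplasm intensity ratio, with at least 20 cells analyzed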;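 note: 0% = DMSO without peptide and 100% = 100 nM NTR1 peptide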
Target sequence (P30989 whole entry, looked up): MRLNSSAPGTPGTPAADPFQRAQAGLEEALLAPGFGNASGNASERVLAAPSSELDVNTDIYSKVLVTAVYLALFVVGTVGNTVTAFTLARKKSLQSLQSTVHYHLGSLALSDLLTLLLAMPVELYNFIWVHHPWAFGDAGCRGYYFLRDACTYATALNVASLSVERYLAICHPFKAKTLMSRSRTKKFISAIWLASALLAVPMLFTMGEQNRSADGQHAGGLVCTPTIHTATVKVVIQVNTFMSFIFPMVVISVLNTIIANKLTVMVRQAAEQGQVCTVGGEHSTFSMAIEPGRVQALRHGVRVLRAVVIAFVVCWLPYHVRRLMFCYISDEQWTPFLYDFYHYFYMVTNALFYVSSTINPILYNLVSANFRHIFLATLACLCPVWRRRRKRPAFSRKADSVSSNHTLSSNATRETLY
Jurkat NFkB inh = inhibitors of the PMA/ionomycin-induced NF-kB reporter in Jurkat cells. PMA/ionomycin-induced NF-kB luciferase reporter, luminescence. inhibition, % at 4 µM. 330,000 tested, 0.53% active; in the data active = inhibition above about 50%
Beta cell apopt = blocks beta cell apoptosis; INS-1E cytokine-induced death, ATP luminescence, 48 h; percent of positive-control rescue, neutral wells zero; 300,000 tested, 0.8% active; protection from apoptosis, % (concentration not given with the values); AID 435005;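 active = Every replicate reaches about 75%, or at least half do and their mean reaches it too, limit read from the data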;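 note: 0% = cytokine-treated negative control wells and 100% = positive control rescue; higher means more ATP so stronger rescue from cytokine killing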
Bfl-1 A1 inh = inhibitors of the anti-apoptotic protein A1, read as caspase activation | MEF A1-2A-BIM cells, Caspase-Glo 3/7 luminescence, 3 h; percent of clofoctol response, vehicle zero | caspase activation, % (test concentration not listed) | 330,000 tested, 0.066% active | AID 2462;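 active = over half of replicate activation scores above 10%, or exactly half above 10 with the replicate mean above 10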
Mdm2-MdmX conf = confirmation of human Mdm2/MdmX interaction inhibitors | shares compounds with Mdm2-MdmX inh | Mdm2-MdmX binding, luminescent assay | inhibition, % at 8 µM | 10,000 tested, 55% active | AID 489028; in the data active = inhibition above about 40%
FLuc counter = inhibits full-length luciferase, flagging false Mdm2/MdmX hits; shares compounds with Mdm2-MdmX inh; SaOS-2 full-length luciferase counterscreen, luminescence; inhibition, % at 8 µM; 6,200 tested, 77% active; AID 504607;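 active = mean inhibition at 8 µM reaching about 37%, which flags the compound as non-specific, limit read from the data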;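 note: p53-null SaOS-2 cells with luciferase driven by a doxycycline-inducible promoter; compound on cells about two nights before reading with doxycycline added after day one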
Numbers without * were called inactive; ? = inconclusive; . = no result shown. Rows were chosen to be rich in hits. Some 3.8% of all compounds tested hit in one or more screens of this group.

SMILES	697 NFkB inh	Mdm2-MdmX inh	NTR1 ag	Jurkat NFkB inh	Beta cell apopt	Bfl-1 A1 inh	Mdm2-MdmX conf	FLuc counter
O=C(NCCCN1CCOCC1)c1c(F)c(F)c(F)c(F)c1F	-11	20	1	-2	-6	0	.	.
COc1ccc(CCNC(=O)c2cc3c(=O)n4ccccc4nc3n(CCCN3CCOCC3)c2=N)cc1OC	-12	10	1	11	6	1	.	.
CC(=O)OCC1O[C@@H](O[C@@H]2C[C@H]3C(C)(C)[C@H](OC(C)=O)CC[C@]3(C)[C@H]3CC[C@]45C[C@]4(CC[C@H]5[C@@H](C)C[C@@H](O)[C@H](O)C(C)(C)O)[C@@]32C)[C@H](O)[C@@H](O)[C@@H]1O (some centres undefined)	14	93*	5	7	111*	?	13	.
CCN(CC)c1ccc(C(=O)NNC(=O)CNC(=O)c2cccs2)cc1	-12	-6	0	-14	-4	0	.	.
Cc1nc(SCC(=O)N2CCCCCC2)[nH]c(=O)c1C	13	13	0	5	-4	1	.	.
Cc1nc(-c2cccnc2)sc1C(=O)Nc1ccc(Cl)cc1	3	25	0	-12	3	0	.	.
CC(C)(C)NC(=O)C(c1ccc(-c2ccccc2)cc1)N(C[C@H]1CC[C@@H]([C@@H]2CC[C@H](CO)O2)O1)C(=O)c1ccc(C(C)(C)C)cc1 (some centres undefined)	12	68*	16	.	.	.	0	.
Cc1nc2ccc(Br)cn2c1C(=O)N/N=C\c1ccc(C(C)C)cc1	-54	57*	1	16	.	0	48*	64*
CC1(C)Cc2ccccc2C(c2cc3ccccc3oc2=O)=N1	23	62*	-1	6	-2	?	26	.
CCOC(=O)c1[nH]c2ccc(OC)cc2c1NC(=S)N1CCN(c2ccccc2OC)CC1	5	52*	1	24	12	0	46*	69*
CC(=O)Nc1ccc(NC(=O)C(C)Oc2ccc(Cl)cc2Cl)cc1 (centres undefined)	2	13	0	7	-4	0	.	.
C[C@@]12CCC=C[C@H]1[C@H](c1ccc3ccccc3c1Br)N(Cc1ccccc1)C2=O	-2	50*	18	7	6	0	9	.
Cc1ccc(Cn2c(O)c(N=O)c3ccccc32)cc1	-17	23	-1	0	4	0	.	.
CCOc1c(Br)cc(CNc2ccc3c(c2)OCCO3)cc1OC	-29	71*	4	46	17	-1	58*	57*
CN1C2CCC1/C(=C\c1ccccc1F)C(=O)/C2=C/c1ccccc1F	-46	59*	10	18	4	2	41*	35
CCC(/C=C1\Sc2ccc(OC)cc2N1CC)=C\c1sc2ccc(OC)cc2[n+]1CCCS(=O)(=O)[O-]	18	54*	5	-6	103*	-1	25	.
Cc1ccccc1Cn1nc(C)c(NC(=O)c2sc3ccccc3c2Cl)c1C	-1	19	7	-13	-4	?	.	.
CCN1C(=O)C(=O)N(CC(=O)Nc2cccc(C(F)(F)F)c2)C1=O	12	-6	1	2	-5	-2	.	.
COc1ccc(Cl)cc1C(=O)NC(=S)Nc1cc(-c2nc3ccccc3[nH]2)ccc1C	-52	76*	3	-50	7	2	1	.
CC(CNC(=O)c1cc(COc2c(F)cccc2F)on1)Oc1cccnc1 (centres undefined)	-6	10	0	0	4	0	.	.
CC(C)c1ccc2[nH]c(O)c(N=NC(=O)c3cccc(S(=O)(=O)Nc4ccccc4Cl)c3)c2c1	-18	19	4	-9	0	0	.	.
COc1ccc(NC(=O)C(=O)NCC2CCCN2S(=O)(=O)c2cc(C)ccc2C)cc1 (centres undefined)	-41	60*	0	46	10	2	74*	48*
O=C(Nc1ccccc1)Nc1nnc(Cc2ccc([N+](=O)[O-])cc2)s1	6	66*	15	-2	-5	-1	13	.
CCCC(=O)NCc1nc2ccccc2n1CC(=O)c1ccccc1	-5	-13	2	4	-2	1	.	.
